Laboratory results: PubChem BioAssay (Tox21)
Inconclusive results are not listed. Where a call stands in place of a potency, no number is given. Values without a mark were called inactive. Activity calls are given as the source filed them. Unless noted, calls come from the whole dose curve; as a rule, active = well fitted curve in the direction sought with a large enough effect in the repeat runs; inconclusive = weak or mixed curves; inactive = no such curve, though single readings can be large; an effect the other way counts as inactive or inconclusive.

Assays:
[1] = target: Retinoic acid receptor RXR-alpha (Homo sapiens) (UniProt P19793); experiment: qHTS assay to identify small molecule agonists of the RXR signaling pathway (AID 1159527; calls by dose curve; note: nearly all actives have a fitted effect of over 35% in size)
Sequence of Retinoic acid receptor RXR-alpha (Homo sapiens) (P19793 whole entry, looked up): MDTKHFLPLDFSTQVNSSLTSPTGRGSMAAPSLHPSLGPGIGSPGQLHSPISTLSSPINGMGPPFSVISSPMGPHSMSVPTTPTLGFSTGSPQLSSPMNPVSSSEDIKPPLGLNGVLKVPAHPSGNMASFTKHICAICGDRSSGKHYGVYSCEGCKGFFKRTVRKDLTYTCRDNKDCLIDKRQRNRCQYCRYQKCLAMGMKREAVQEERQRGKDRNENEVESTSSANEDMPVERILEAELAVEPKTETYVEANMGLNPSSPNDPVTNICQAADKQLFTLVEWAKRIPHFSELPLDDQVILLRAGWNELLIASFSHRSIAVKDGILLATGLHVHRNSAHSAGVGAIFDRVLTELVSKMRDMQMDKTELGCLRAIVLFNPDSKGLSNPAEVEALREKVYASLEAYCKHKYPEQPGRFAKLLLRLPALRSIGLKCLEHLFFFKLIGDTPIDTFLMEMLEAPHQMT
Method in brief: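 Using 9-cis retinoic acid as the reference agonist, chemicals were tested in HEK 293T cells […] for 16 hr; substrate loading lasted 2 hr at room temperature.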

[2] = qHTS assay to identify small molecule agonists of the RXR signaling pathway - cell viability counter screen (AID 1159529); note: series mostly up to about 77 µM; nearly all actives have a fitted effect of over 50% in size
Method in brief: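 Compounds dissolved in DMSO were pinned onto HEK 293T cells carrying a beta-lactamase reporter under RXR-alpha control and incubated 16 hr. Cytotoxicity was then quantified by CellTiter-Glo luminescence.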

[3] = qHTS assay to identify small molecule antagonists of the retinoid acid receptor (RAR) signaling pathway - cell viability counter screen (AID 1159551); note: nearly all actives have a fitted effect of over 35% in size
Method in brief: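 Seed C3RL4 cells; next day add compound, then retinol to 1 uM final; incubate 6 h at 37 C; add CellTiter-Glo; read luminescence after 30 min at RT.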

[4] = qHTS assay to identify small molecule antagonists of the retinoic acid receptor (RAR) signaling pathway (AID 1159552; note: nearly all actives have a fitted effect of over 50% in size)
Method in brief: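 Test chemicals and DMSO controls were pin-transferred onto C3RL4 cells a day after seeding; retinol (1 uM final) followed at once. Luminescent reporter output was quantified after 6 hr of co-incubation and 30 min with detection reagent.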

[5] = qHTS assay to identify small molecule agonists of the retinoic acid receptor (RAR) signaling pathway (AID 1159553)
Method in brief: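 Activation of retinol signaling was monitored via a RARE luciferase reporter in C3RL4 cells. After 6 hr compound treatment at 37 C, detection reagent was added for 30 min at room temperature before luminescence reading.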

[6] = qHTS assay to identify small molecule antagonists of the estrogen related receptor (ERR) signaling pathway from Tox21 library - cell viability counter screen (AID 1224834); note: nearly all actives have a fitted effect of over 30% in size
Method in brief: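 CellTiter-Fluor fluorescence measured; ERR cells; 17.5 h compound incubation at 37 C; 30 min reagent step.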

[7] = target: Luciferin 4-monooxygenase (Photinus pyralis) (UniProt P08659); experiment: qHTS assay to identify small molecule inhibitors of firefly luciferase (AID 1224835); note: series mostly up to about 120 µM; nearly all actives have a fitted effect of over 25% in size
Sequence of Luciferin 4-monooxygenase (Photinus pyralis) (P08659 whole entry, looked up): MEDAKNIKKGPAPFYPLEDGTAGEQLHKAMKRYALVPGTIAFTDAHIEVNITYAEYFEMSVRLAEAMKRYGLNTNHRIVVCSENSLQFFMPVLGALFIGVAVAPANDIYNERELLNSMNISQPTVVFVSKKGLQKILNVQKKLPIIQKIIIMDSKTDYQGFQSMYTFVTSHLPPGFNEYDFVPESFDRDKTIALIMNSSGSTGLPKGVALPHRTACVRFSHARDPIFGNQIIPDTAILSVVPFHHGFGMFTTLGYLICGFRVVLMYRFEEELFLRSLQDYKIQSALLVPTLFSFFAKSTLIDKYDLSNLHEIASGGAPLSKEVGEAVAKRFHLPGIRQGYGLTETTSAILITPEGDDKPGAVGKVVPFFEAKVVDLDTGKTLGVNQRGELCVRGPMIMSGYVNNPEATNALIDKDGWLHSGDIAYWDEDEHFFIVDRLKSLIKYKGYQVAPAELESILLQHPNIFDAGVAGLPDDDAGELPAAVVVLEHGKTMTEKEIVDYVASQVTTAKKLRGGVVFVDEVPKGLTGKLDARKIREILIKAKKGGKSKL
Method in brief: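 Quantitative HTS format; KM concentrations of both substrates. Purified P. pyralis FLuc activity quantified from luminescence images.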

[8] = qHTS assay to identify small molecule agonists of the constitutive androstane receptor (CAR) signaling pathway - cell viability counter screen (AID 1224836); note: series mostly up to about 92 µM; nearly all actives have a fitted effect of over 45% in size
Method in brief: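 23 h treatment, 37 C, 5% CO2. Cell line: HepG2 stably expressing hCAR with a CYP2B6-2.2kb construct. Co-treatment: PK11195, 0.75 uM final. Read-out: CellTiter-Fluor fluorescence intensity.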

[9] = qHTS assay to identify small molecule antagonists of the constitutive androstane receptor (CAR) signaling pathway - cell viability counter screen (AID 1224837); note: series mostly up to about 92 µM; nearly all actives have a fitted effect of over 45% in size
Method in brief: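 Using CellTiter-Fluor, viability is scored in HepG2 cells stably carrying hCAR and a 2.2kb CYP2B6 reporter after 23 hr compound exposure across 15 concentrations, with CITCO present at 50 nM.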

[10] = target: Nuclear receptor subfamily 1 group I member 3 (Homo sapiens) (UniProt Q14994); experiment: qHTS assay to identify small molecule antagonists of the constitutive androstane receptor (CAR) signaling pathway (AID 1224838);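 note: HepG2 cells stably expressing hCAR with CYP2B6 luciferase reporter stimulated by CITCO; nearly all actives have a fitted effect of over 40% in size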
Sequence of Nuclear receptor subfamily 1 group I member 3 (Homo sapiens) (Q14994 whole entry, looked up): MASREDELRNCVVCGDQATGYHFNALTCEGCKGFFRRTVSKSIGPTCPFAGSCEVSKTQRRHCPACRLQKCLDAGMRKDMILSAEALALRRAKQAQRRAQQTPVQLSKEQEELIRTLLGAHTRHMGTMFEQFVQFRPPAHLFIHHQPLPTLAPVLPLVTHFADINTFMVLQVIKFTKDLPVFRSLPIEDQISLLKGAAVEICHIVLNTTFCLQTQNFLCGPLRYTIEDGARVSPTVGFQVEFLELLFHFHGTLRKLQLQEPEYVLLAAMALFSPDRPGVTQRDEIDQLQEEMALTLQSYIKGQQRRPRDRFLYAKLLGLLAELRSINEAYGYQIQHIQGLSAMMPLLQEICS
Method in brief: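 Reporter luminescence was quantified after 24 h exposure of hCAR/CYP2B6-2.2kb double-stable HepG2 cells to compounds at 15 concentrations in the presence of 50 nM CITCO final.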

[11] = target: Nuclear receptor subfamily 1 group I member 3 (Homo sapiens) (UniProt Q14994); experiment: qHTS assay to identify small molecule agonists of the constitutive androstane receptor (CAR) signaling pathway (AID 1224839); note: nearly all actives have a fitted effect of over 15% in size; note: potency is the fitted concentration of half-maximal effect;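 for activation: HepG2 cells stably carrying human CAR and a CYP2B6 luciferase reporter; series mostly up to about 92 µM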
Method in brief: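 Compounds tested at 15 concentrations on HepG2 cells stably harbouring hCAR and CYP2B6-2.2kb reporter constructs, co-treated with PK11195 (0.75 uM final), 24 h at 37 C; luminescent reporter signal quantified.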

[12] = qHTS assay to identify small molecule antagonists of the estrogen related receptor signaling pathway with the pleiotropic PPARgamma coactivator (PGC) from Tox21 10K library - cell viability counter screen (AID 1224840; active = well fitted cell-killing curve with a large enough effect in the repeat runs, not every such curve was filed as active; note: nearly all actives have a fitted effect of over 40% in size)
Method in brief: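 Here the PGC/ERR cells serve as a cytotoxicity control: they are exposed to compounds for 17.5 hours at 37 C, and live-cell signal is quantified using CellTiter-Fluor fluorescence.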

[13] = qHTS assay to identify small molecule antagonists of the estrogen related receptor (ERR) signaling pathway - cell viability counter screen (AID 1224818);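 note: series mostly up to about 46 µM; viability measured after 17.5 h of compound exposure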
Method in brief: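 In the same ERR cell assay, compound-treated wells (17.5 h, 37 C) were multiplexed with a fluorogenic viability reagent, CellTiter-Fluor, read after 30 min to flag cytotoxic substances.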

[14] = qHTS assay to identify small molecule antagonists of the estrogen related receptor (ERR) signaling pathway (AID 1224819;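 note: luminescence from an ERR-driven luciferase reporter measured with One-Glo reagent; series mostly up to about 46 µM; nearly all actives have a fitted effect of over 50% in size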)
Method in brief: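 qHTS in ERR cells, 2,000/well, 1536 format. Cpd (DMSO) added after 6 h settle, 18 h 37 C. One-Glo luminescence, 30 min RT.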

[15] = qHTS assay to identify small molecule agonists of the estrogen related receptor (ERR) signaling pathway (AID 1224820)
Method in brief: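 ERR reporter cell line (from NTP), 2,000 cells/well, incubated 6 h before compound addition, then 18 h at 37 C. Luminescence measured 30 min after One-Glo reagent at room temperature.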

[16] = system: estrogen-related receptor alpha (ERRalpha) with PGC-1alpha coactivator, human; experiment: qHTS assay to identify small molecule antagonists of the estrogen related receptor signaling pathway with the pleiotropic PPARgamma coactivator (PGC) (AID 1224821; calls by dose curve;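 note: series mostly up to about 46 µM; lower luminescence signal means antagonism of PGC/ERR signalling; nearly all actives have a fitted effect of over 50% in size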)
Method in brief: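 PGC/ERR reporter cell line, plated 6 h before compound addition, then exposed 18 h at 37 °C. Luciferase activity read by luminescence 30 min after One-Glo addition; decrease indicates antagonism.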

[17] = qHTS assay to identify small molecule antagonists of the estrogen related receptor signaling pathway with the pleiotropic PPARgamma coactivator (PGC) cell viability counter screen (AID 1224822; note: series mostly up to about 46 µM)
Method in brief: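 Compounds in DMSO, with positive and negative controls, were applied to PGC/ERR cells (2,000/well) and left 17.5 h at 37 C before CellTiter-Fluor detection.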

[18] = qHTS assay to identify small molecule agonists of the estrogen related receptor signaling pathway with the pleiotropic PPARgamma coactivator (PGC) (AID 1224823)
Method in brief: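 PGC/ERR reporter cells seeded 6 h, then exposed to compounds (23 nL in DMSO) for 18 h at 37 C. One-Glo luciferase luminescence read after 30 min at room temperature.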

[19] = qHTS assay to identify small molecule antagonists of the estrogen related receptor signaling pathway with the pleiotropic PPARgamma coactivator (PGC) from Tox21 10K library (AID 1224841; call rule not given here)
Method in brief: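 Each well held 2,000 PGC/ERR cells, pre-incubated six hours (37 C, 5% CO2). Test substances in DMSO were added by pin tool and left for 18 h at 37 C before luciferase detection by One-Glo.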

[20] = qHTS assay to identify small molecule agonists of the estrogen related receptor signaling pathway with the pleiotropic PPARgamma coactivator (PGC) from Tox21 10K library (AID 1224842); note: nearly all actives have a fitted effect of over 15% in size
Method in brief: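 PGC/ERR reporter cells (NTP line) were seeded 2,000 per well, rested 6 h at 37 C/5% CO2, then pin-dosed with compounds in DMSO for 18 h at 37 C; luciferase read by One-Glo luminescence after 30 min at room temperature.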

With `FC(F)(F)C(Cl)(Cl)Cl` the Potency [1] was “inactive”, the Potency [2] was “inactive” and the outcome [3] was “inactive”. For the same compound, the Potency [4] was “inactive”, the Potency [5] was “inactive” and the Potency [6] was “inactive”. The Potency [7] was “inactive”, the Potency [8] was “inactive” and the Potency [9] was “inactive”. The Potency [10] was “inactive”, the Potency [11] was “inactive” and the Potency [12] was “inactive”.

For `COc1cc(N)c(Cl)cc1C(=O)NC1CCN(Cc2ccccc2)CC1`, the Potency [1] was “inactive”, the Potency [2] was “inactive” and the outcome [3] was “inactive”. For the same compound, the Potency [4] was “inactive”, the Potency [5] was “inactive” and the Potency [6] was “inactive”. The Potency [7] was “inactive”, the Potency [8] was “inactive” and the Potency [9] was “inactive”. The Potency [10] was “inactive”, the Potency [11] was 6.68 µM (active) and the Potency [12] was “inactive”.

For `CCCCC(CC)COC(=O)COc1cc(Cl)c(Cl)cc1Cl` (stereo not drawn), the Potency [1] was “inactive”, the Potency [2] was “inactive” and the outcome [3] was “inactive”. For the same compound, the Potency [4] was “inactive”, the Potency [5] was “inactive” and the Potency [6] was “inactive”. For the same compound, the Potency [7] was “inactive”, the Potency [8] was “inactive” and the Potency [9] was “inactive”. For the same compound, the Potency [10] was “inactive”, the Potency [11] was “inactive” and the Potency [12] was “inactive”.

In the case of `COc1ccccc1N1CCN(CCCNc2cc(=O)n(C)c(=O)n2C)CC1`, the Potency [1] is reported as “inactive”, the Potency [2] is reported as “inactive” and the outcome [3] is reported as “inactive”. For the same compound, the Potency [4] was “inactive”, the Potency [5] was “inactive” and the outcome [13] was “inactive”. For the same compound, the outcome [14] was “inactive”, the outcome [15] was “inactive” and the outcome [16] was “inactive”. The outcome [17] was “inactive”, the outcome [18] was “inactive” and the Potency [6] was “inactive”. The Potency [7] was “inactive”, the Potency [8] was “inactive” and the Potency [9] was “inactive”. For the same compound, the Potency [10] was “inactive”, the Potency [11] was “inactive” and the Potency [12] was “inactive”. For the same compound, the Potency [19] was “inactive”.

In the case of `CCCCCCC`, the Potency [1] is reported as “inactive”, the Potency [2] is reported as “inactive” and the outcome [3] is reported as “inactive”. The Potency [4] was “inactive”, the Potency [5] was “inactive” and the Potency [6] was “inactive”. For the same compound, the Potency [7] was “inactive”, the Potency [8] was “inactive” and the Potency [9] was “inactive”. For the same compound, the Potency [10] was “inactive”, the Potency [11] was “inactive” and the Potency [12] was “inactive”.

In the case of `C=Cc1ccccc1`, the Potency [1] is reported as “inactive”, the Potency [2] is reported as “inactive” and the outcome [3] is reported as “inactive”. For the same compound, the Potency [4] was “inactive”, the Potency [5] was “inactive” and the Potency [6] was “inactive”. The Potency [7] was “inactive”, the Potency [8] was “inactive” and the Potency [9] was “inactive”. The Potency [10] was “inactive”, the Potency [11] was “inactive” and the Potency [12] was “inactive”.

For `O=C(O)CN(CCN(CC(=O)O)CC(=O)O)CCN(CC(=O)O)CC(=O)O`, the activation [1] was 6.5% [at 15.8 µM], the activity change, negative = cytotoxicity [2] was 2.65% [at 15.8 µM] and the activity change, negative = cytotoxicity [3] was 4.77% [at 19 µM]. The activity, negative = inhibition [4] was -10.7% [at 19 µM], the Potency [5] was “inactive” and the outcome [13] was “inactive”. The outcome [14] was “inactive”, the outcome [15] was “inactive” and the outcome [16] was “inactive”. The outcome [17] was “inactive”, the outcome [18] was “inactive” and the activity change, negative = inhibition [7] was 2.77% [at 23.6 µM]. For the same compound, the viability change, negative = cytotoxic [8] was -25% [at 19 µM], the activity change, negative = cytotoxicity [9] was -28.8% [at 19 µM] and the activity, negative = inhibition [10] was -23.7% [at 19 µM]. It also gave an activation [11] of -1.04% [at 19 µM], a viability change, negative = cytotoxic [12] of 0.226% [at 19 µM] and an activity, negative = inhibition [19] of 0.933% [at 19 µM].

For `CCN(CC)C(=O)N(CC)CC`, the Potency [1] was “inactive”, the Potency [2] was “inactive” and the outcome [3] was “inactive”. For the same compound, the Potency [4] was “inactive”, the Potency [5] was “inactive” and the Potency [6] was “inactive”. The Potency [7] was “inactive”, the Potency [8] was “inactive” and the Potency [9] was “inactive”. The Potency [10] was “inactive”, the Potency [11] was “inactive” and the Potency [12] was “inactive”.

For `N#CSCC(=O)O`, the Potency [1] was “inactive”, the Potency [2] was “inactive” and the outcome [3] was “inactive”. For the same compound, the Potency [4] was “inactive”, the Potency [5] was “inactive” and the Potency [6] was “inactive”. For the same compound, the Potency [7] was “inactive”, the Potency [8] was “inactive” and the Potency [9] was “inactive”. For the same compound, the Potency [10] was “inactive”, the Potency [11] was “inactive” and the Potency [12] was “inactive”. The Potency [19] was “inactive” and the Potency [20] was “inactive”.
